Screening data: PubChem BioAssay, The Scripps Research Institute Molecular Screening Center
An excerpt weighted towards active compounds, which were near 4.8% of everything screened.
DAX1 inh-1 = DAX1 (NR0B1) inhibition, primary screen | inhibition, % at 6.8 µM | hit rate 1.1% among 370,000 | HEK293T StAR-luciferase reporter, SF-1/DAX-1 repression relief;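 active = inhibition above the mean over all tested compounds plus 3 SD, cut at about 3.6% in these data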;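 note: higher inhibition means more luminescence from relief of DAX-1 repression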
SMARCA2 act = increases SMARCA2 function in MMTV reporter cells. MG213 cells, MMTV-luciferase reporter, dexamethasone, overnight. activation, % at 9.1 µM. hit rate 1% among 370,000; in the data active = activation above about 7.8%
hcDAF-12 act = H. contortus DAF-12 activation, primary screen | HEK293 hcDAF-12 lit1-tk-luc reporter, luminescence; 0% DMSO, 100% Δ7-dafachronic acid | activation, % at 6.8 µM | hit rate 1.4% among 370,000 | AID 652067;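 active = activation above the mean of all tested compounds plus 3 SD, cut at about 5.5% in these data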
hgDAF-12 ag = agonists of H. glycines DAF-12 nuclear receptor. HEK293 GAL4-hgDAF12 UAS-luciferase reporter, agonist luminescence; normalized to butyrate control. activation, % at 6.8 µM. hit rate 1.8% among 370,000. AID 687014;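 active = activation above a cutoff set at the mean of all screened compounds plus 3 SD, cut at about 10% in these data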
ssDAF-12 act = activators of S. stercoralis DAF-12 nuclear receptor; HEK293 ssDAF-12/GRIP1 lit1-tk-luc reporter, luminescence; % of 3 µM dafachronic acid response; hit rate 1% among 370,000; activation, % at 6.8 µM; AID 652126;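 active = activation above the mean over all tested compounds plus 3 SD, cut at about 0.9% in these data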
DAX1 inh-2 = inhibits human nuclear receptor DAX1; hit rate 0.99% among 340,000; P51843; HEK293 Gal4-DAX1 luciferase reporter, luminescence; inhibition, % at 6.75 µM;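 active = inhibition above the mean over all tested compounds plus 3 SD, cut at about 4.2% in these data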;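 note: inhibition shows as a rise in luminescence from relieved DAX1 repression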
Target sequence (P51843 207-470 limits assumed): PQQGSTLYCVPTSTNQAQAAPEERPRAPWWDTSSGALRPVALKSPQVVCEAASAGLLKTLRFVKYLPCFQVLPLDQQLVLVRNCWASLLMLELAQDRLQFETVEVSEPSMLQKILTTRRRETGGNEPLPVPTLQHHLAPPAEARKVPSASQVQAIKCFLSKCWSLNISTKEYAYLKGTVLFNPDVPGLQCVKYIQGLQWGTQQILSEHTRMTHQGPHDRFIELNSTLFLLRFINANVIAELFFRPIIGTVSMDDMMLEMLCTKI
LXRb hcDAF ctr = LXR-beta agonism as hcDAF-12 counter-screen | shares compounds with hcDAF-12 act | HEK293 Gal4-LXR tk-luc reporter, luminescence, 24 h; normalized: DMSO 0%, positive control 100% | activation, % at 6.8 µM | 3,400 tested, under 10 active | AID 743027;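 active = mean percent activation of the reporter above a cutoff set as the average over tested compounds plus their standard deviation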
hcDAF12 conf = confirmation of H. contortus DAF-12 agonists. shares compounds with hcDAF-12 act. activation, % at 6.8 µM. HEK293 hcDAF-12 lit1-tk-luc reporter, luminescence; % of Δ7-dafachronic acid response. hit rate 61% among 3,400;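 active = mean activation across triplicate tests above the threshold derived from the earlier primary screen, cut at about 5.5% in these data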
Hits are given with their value; i = inactive; nt = not tested or not shown.

SMILES	DAX1 inh-1	SMARCA2 act	hcDAF-12 act	hgDAF-12 ag	ssDAF-12 act	DAX1 inh-2	LXRb hcDAF ctr	hcDAF12 conf
Nc1nccnc1C(=O)OCC(=O)Nc1ccc2[nH]c(=O)[nH]c2c1	i	i	i	i	i	i	nt	nt
Cn1cc([N+](=O)[O-])c(C(=O)N/N=C\c2c[nH]c3ccccc23)n1	i	i	16	i	i	i	i	i
Cc1nc(CS(=O)(=O)c2ccc(Cl)cc2)cc(Sc2ccccc2Cl)n1	i	i	i	i	i	i	nt	nt
O=C(Cn1cc([N+](=O)[O-])cn1)NCc1cc2ccccc2[nH]1	i	i	8.0	i	i	i	i	i
CC(=O)/C(N=Nc1cc(C)ccc1O)=C(\C)O	i	i	9.2	i	i	i	i	6.3
CC(=O)Oc1ccc(-c2csc(Nc3cccnc3)n2)cc1	i	i	i	i	i	i	nt	nt
C=CCSc1cc(C)nc2c(-c3ccccc3)cnn12	i	i	12.0	12.3	2.9	4.9	i	6.9
C/C(CC(=O)Nc1ccccn1)=N\NC(=O)c1ccccc1O	i	i	10.6	i	1.0	i	i	9.1
Cc1cc(C)n(-c2nc(C)nc3c2cnn3-c2ccccc2)n1	i	i	10.3	i	i	i	i	7.8
Cc1ccc(C)c(C(=O)NC2CC(C)(C)NC(C)(C)C2)c1	i	i	i	i	i	i	nt	nt
O=C1C2C3C=CC(C4CC34)C2C(=O)N1/N=C/c1ccc(-c2ccc(F)cc2[N+](=O)[O-])o1 (stereo not given)	i	i	i	i	i	i	nt	nt
Cc1ccc(S(=O)(=O)N(C)CC(=O)Nc2nc3ccccc3s2)cc1	i	i	i	i	i	i	nt	nt
CCOC(=O)c1c(NC(=O)COc2ncnc3ccccc23)sc(C)c1C	i	i	i	i	i	i	nt	nt
O=C(NC1CCN(C(=O)N2CCOCC2)CC1)c1ccccc1	i	i	i	i	i	i	nt	nt
N/C(=N\OC(=O)c1cccc(Cl)c1)c1ccncc1	i	i	i	i	i	i	nt	nt
CC(=O)Nc1cc2c(cc1Cl)-c1ccccc1C2	i	i	i	i	i	i	nt	nt
Cc1ccc(-c2nnc(-c3cccc4ccccc34)o2)cc1	i	i	7.6	i	1.2	i	i	21
CC(=O)n1cc(CO)c2ccccc21	i	i	7.2	i	i	i	i	i
Fc1cccc(Cc2c(-c3ccco3)nc3c4ccccc4ccn23)c1	i	i	6.7	12.7	3.7	nt	i	9.5
Cc1ccc(S(=O)(=O)NCC(=O)N(CC(=O)NCc2ccc(F)cc2)CC2CCCO2)cc1 (stereo not given)	i	i	i	i	i	i	nt	nt
Nc1nn(-c2ccccc2)c(N)c1N=Nc1ccc2c(c1)OCO2	i	i	8.4	20.2	i	i	i	6.5
c1ccc2nc(-c3nc4ccccc4o3)ccc2c1	i	i	13	i	i	i	i	23
Cn1c(CC(=O)Nc2ccccc2)cc2ccccc21	i	i	9.9	i	1.0	i	i	7.6
Oc1c(C=Nc2ccccc2Cl)[nH]c2ccccc12	i	i	15	14	1.1	i	i	8.9
Cc1cccc2c3nc4ccccc4nc3n(C)c12	i	i	6.7	i	i	i	i	11.4
SMILES	DAX1 inh-1	SMARCA2 act	hcDAF-12 act	hgDAF-12 ag	ssDAF-12 act	DAX1 inh-2	LXRb hcDAF ctr	hcDAF12 conf
COc1ccc(NC(=O)/C=C/C(=O)O)cc1Cl	i	i	i	i	i	i	nt	nt
CN(C)C(=O)CCc1ccc2c3c([nH]c2c1)[C@]1(C)[C@@H](C(=O)N2CCOCC2)C[C@H](CC(=O)NCCN2CCOCC2)C(=O)N1CC3	i	i	i	i	i	i	nt	nt
O=C(Cn1cncn1)NCc1cccc(OC(F)F)c1	i	i	6.8	i	i	i	i	i
CC(=O)c1ccc(N2C(=O)[C@@H]3C(C(=O)CCN4C(=O)c5ccccc5C4=O)=NN[C@@H]3C2=O)cc1	i	i	i	i	i	i	nt	nt
c1ccc(-c2nc3ccccc3o2)nc1	i	i	i	i	i	i	nt	nt
O=C(Nc1ccc2ccccc2c1)NC1CCCCN(Cc2ccc(Cl)cc2)C1=O (stereo not given)	i	i	9.2	i	2.9	nt	i	i
Cc1ccc2c(c1)sc(=NC(=O)c1cccs1)n2C	i	i	7.9	15	1.6	i	i	23
Cc1cnc(NC(=O)c2cc3c(s2)CCCC3)s1	i	i	9.0	i	i	i	i	7.0
COC(=O)N=Nc1c(O)[nH]c2ccc(Br)cc12	i	i	i	i	i	i	nt	nt
Cc1ccc(N2CC(C(=O)Nc3ccc(S(=O)(=O)NCC4CCCO4)cc3)CC2=O)cc1 (stereo not given)	i	i	i	i	i	i	nt	nt
O=C(O)C1CCCN1S(=O)(=O)c1cc(Cl)ccc1Cl (stereo not given)	i	i	i	i	i	i	nt	nt
c1ccc2c(c1)ncc1cccn12	i	i	6.7	i	1.5	i	i	i
O=C1c2ccccc2CC1Sc1nnc(-c2ccccn2)o1 (stereo not given)	i	i	6.7	i	i	i	i	i
Nc1cc2[nH]c(=O)c3ccccc3c2cc1Br	3.7	i	9.7	i	1.1	i	i	9.3
CC/C(=N\NC(=O)C1CCCC1)c1cccc(Br)c1	i	i	6.8	i	1.8	i	i	i
CC(=O)Nc1cccc(NC(=S)Nc2cccc3ccccc23)c1	i	i	7.6	i	0.9	i	i	i
Cc1oc(-c2nc3ccccc3n2C)cc1C(=O)c1ccccc1	i	i	10.6	i	1.2	i	i	13.4
CC(=O)NC1(C(F)(F)F)C(=O)Nc2c1c(=O)[nH]c(=O)n2CC(C)C (stereo not given)	i	i	i	i	i	i	nt	nt
CCOc1ccc(OCC(=O)Nc2ccc(OC)cc2[N+](=O)[O-])cc1	i	i	i	i	i	i	nt	nt
Cc1ccc(C)c(N(CC(=O)NC(C)(C)C)C(=O)CNC(=O)c2cccs2)c1	i	i	i	i	i	i	nt	nt
O=C(C=Cc1ccccc1)c1c[nH]c2ccccc2c1=O	i	i	i	i	i	i	nt	nt
CCCCNC(=O)CN1C(=O)NC2NC(=O)NC21 (stereo not given)	i	i	i	i	i	i	nt	nt
Cc1cc(OC(=O)c2cc(Cl)nc3ccccc23)ccc1Cl	i	i	i	i	i	i	nt	nt
CCC(=O)N(CC)Cc1cc(=O)[nH]c2ccccc12	i	i	6.8	i	i	i	i	i
CCc1ccc(NS(=O)(=O)c2ccc3[nH]cc(C(=O)N4CCc5ccccc54)c(=O)c3c2)cc1	i	i	7.3	i	1.2	i	i	5.7
